Mac1 fbg enh = enhancers of CD11b/CD18 adhesion to fibrinogen, primary screen, K562 cells, luminescence | Integrin beta-2 (Homo sapiens) + Integrin alpha-M (Homo sapiens), P05107+P11215 | ATPlite luminescence | activation, % at 10 µM | 0.07% of 93,000 active | AID 1499, 2009;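 active means 10 µM primary screen giving 50% or more activity, confirmed by 40% or more on retest at that dose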
Target sequence (P05107 whole entry, looked up, other chains not shown): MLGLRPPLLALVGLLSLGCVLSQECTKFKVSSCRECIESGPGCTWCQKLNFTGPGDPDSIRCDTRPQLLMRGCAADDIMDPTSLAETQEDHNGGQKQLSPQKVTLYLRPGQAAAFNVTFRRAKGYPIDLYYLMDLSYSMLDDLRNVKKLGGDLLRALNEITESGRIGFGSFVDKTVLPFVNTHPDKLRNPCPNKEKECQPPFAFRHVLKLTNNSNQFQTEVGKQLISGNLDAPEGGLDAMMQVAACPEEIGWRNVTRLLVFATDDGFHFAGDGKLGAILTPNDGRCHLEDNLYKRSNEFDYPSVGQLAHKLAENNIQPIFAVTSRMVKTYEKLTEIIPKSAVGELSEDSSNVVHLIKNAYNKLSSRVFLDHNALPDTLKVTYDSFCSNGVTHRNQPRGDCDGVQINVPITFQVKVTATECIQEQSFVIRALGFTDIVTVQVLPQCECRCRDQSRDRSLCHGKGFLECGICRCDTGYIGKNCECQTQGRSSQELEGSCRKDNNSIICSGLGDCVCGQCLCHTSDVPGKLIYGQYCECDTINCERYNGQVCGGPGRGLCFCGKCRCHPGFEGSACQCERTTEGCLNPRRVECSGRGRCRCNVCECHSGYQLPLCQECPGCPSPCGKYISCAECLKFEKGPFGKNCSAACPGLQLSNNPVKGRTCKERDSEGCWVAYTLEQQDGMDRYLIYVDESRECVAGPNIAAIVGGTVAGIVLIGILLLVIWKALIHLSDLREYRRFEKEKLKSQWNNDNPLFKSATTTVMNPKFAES
CYP2C9 activ = human CYP2C9 activators, primary screen, biochemical, luminescence | AID 1024, 2008 | Cytochrome P450 2C9 (Homo sapiens), P11712 | 1.4% of 96,000 active | recombinant CYP2C9, luciferin-H conversion; hits give high values; factor 1 = untreated enzyme, 0 = blocked | activation factor at 5 µM;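 active means activation factor of 2 or more for CYP2C9 at a 5 µM dose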
Mac1 fbg inh = inhibitors of CD11b/CD18 adhesion to fibrinogen, primary screen, K562 cells, luminescence. AID 1497, 2009. inhibition, % at 10 µM. ATPlite luminescence; Mn2+ added to activate the integrin. 0.54% of 93,000 active. Integrin beta-2 (Homo sapiens) + Integrin alpha-M (Homo sapiens), P05107+P11215;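 active means primary inhibition of 50% or more at 10 µM, then 40% or more on retest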
CYP2C19 activ = human CYP2C19 activators, primary screen, biochemical, luminescence; AID 1025, 2008; Cytochrome P450 2C19 (Homo sapiens), P33261; activation factor at 5 µM; 96,000 tested, under 10 active; recombinant CYP2C19, luciferin-H EGE luminescence; hits give high values; 0 = fully inhibited enzyme, 1 = untreated enzyme;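 active means activation factor of at least 2 at 5 µM in the primary screen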
CYP2C19 inhib = blockers of cytochrome P450 2C19 activity – biochemical, luminescence, ADME assay, primary screen; CYP2C19 Supersomes, luciferin-H EGE luminescence, 30 min; 21% of 96,000 active; AID 778, 2007; inhibition, % at 5 µM;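 active means CYP2C19 inhibition above a set limit at 5 µM in the primary screen, cut at about 50% in these data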
CYP2C9 inh = blockers of cytochrome P450 2C9 activity – biochemical, luminescence, ADME assay, primary screen; CYP2C9 Supersomes, luciferin-H conversion; inhibition, % at 5 µM; 20% of 96,000 active; AID 777, 2007;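 active means blocking of liver enzyme CYP2C9 beyond about 50% at 5 µM, limit read from the data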
Each line names hits and unclear results; the compound was inactive in the other large screens. Only some compounds are listed: those with a hit (about 28% of all), similar ones and a draw of the others.

CCCS(=O)(=O)N1CCC(C(=O)NCCCOCC)CC1	none
COc1cc(SC)ccc1C(=O)N(C)Cc1ccccc1	CYP2C19 inhib 98 (no result: Mac1 fbg enh, Mac1 fbg inh)
Cc1cc(C)n(CCOc2nonc2N)n1	none
CCOC(=O)c1[nH]c2ccc(F)cc2c1NC(=O)C1=COCCO1	none
COc1cc(CNC(C)(C)CO)ccc1OCC(=O)Nc1ccc(Br)cc1	none (no result: Mac1 fbg enh, Mac1 fbg inh)
COc1cc(NS(=O)(=O)c2ccc(NC(=O)COc3ccc(C)cc3)cc2)nc(OC)n1	CYP2C9 inh 82
O=C(CCCn1c(=O)[nH]c2cc(Cl)ccc2c1=O)NCCCN1CCCC1=O	none
CC1(c2ccc3noc(-c4ccc(F)cc4)c3c2)OCCO1	CYP2C19 inhib 69
O=C(CSc1nnc(CNC(=O)c2c(F)cccc2Cl)o1)NCc1ccc2c(c1)OCO2	none
CCOC(=O)N1CCN(C(=O)C(CC(C)C)NC(=O)C2CCCCC2)CC1 (stereo not given)	none
COc1ccc(C)cc1S(=O)(=O)Nc1ccccc1C	CYP2C19 inhib 85, CYP2C9 inh 62
Cc1c(NS(=O)(=O)c2ccccc2)cc(Cl)c(O)c1C	CYP2C9 activ 2.5, CYP2C19 inhib 99
COc1cc(OC)cc(C(=O)NC2=NCCS2)c1	none
COc1cccc(C(=O)NCc2n[nH]c(=S)n2-c2cccc(C)c2)c1	none
CCn1c(C)nc2cc(C(=O)NNC(=O)CCC3CCCC3)ccc21	none (no result: CYP2C9 activ, CYP2C19 activ, CYP2C19 inhib, CYP2C9 inh)
O=C(NC1CCCCC1)N(Cc1ccc(F)cc1)Cc1nc2ccccc2c(=O)[nH]1	none
CCOc1ccc2nc(SCC(=O)c3ccc(C)s3)sc2c1	CYP2C19 inhib 51
CC(C)Sc1nnc(CNC(=O)C23CC4CC(CC(C4)C2)C3)n1C1CCCCC1	none (no result: CYP2C9 activ, CYP2C19 activ, CYP2C19 inhib, CYP2C9 inh)
O=c1oc2ccccc2c(Nc2cccc(O)c2)c1[N+](=O)[O-]	CYP2C19 inhib 91
O=C(CN(C(=O)C1CSC(=O)C1)c1ccccc1F)NCc1ccc2c(c1)OCO2 (stereo not given)	CYP2C19 inhib 86.7
CCOC(=O)N1CCN(C(=O)c2ccc(CS(=O)(=O)c3ccccc3OC)o2)CC1	none
O=C(CCc1nc(-c2ccccc2F)no1)NC1CCN(Cc2ccccc2)CC1	none
Cc1ccc(N2C(N)=C(C#N)C(c3cccnc3)C3=C2CCCC3=O)cc1 (stereo not given)	none
NC(=O)CSc1nc2cc3c(cc2c(=O)n1CCCC(=O)NCc1ccc2c(c1)OCO2)OCO3	CYP2C9 inh 74
O=C1c2ccccc2C(=O)N1CCCc1nc2ccccc2c(=O)n1CCCn1ccnc1	CYP2C19 inhib 86, CYP2C9 inh 99
COc1cc2c(cc1OC)CN(Cc1ccc(OC)c(C)c1OC)CC2	CYP2C19 inhib 64
CC(CCc1ccco1)NC(=O)CSc1cc(=O)n(C)c2ccccc12 (stereo not given)	none
COc1ccc(S(=O)(=O)Cc2ccc(C(=O)N3CCN(c4ccc(Cl)cc4)CC3)o2)cc1	CYP2C9 inh 82
COc1ccc(C(=O)Nc2ccc(C(=O)Nc3nccs3)cc2)cc1[N+](=O)[O-]	none (no result: CYP2C9 activ, CYP2C19 activ, CYP2C19 inhib, CYP2C9 inh)
CS(=O)(=O)c1ccc2nc(NC(=O)CN3CCN(Cc4ccccc4)CC3)sc2c1	CYP2C19 inhib 65
COC(=O)c1cc(-c2cccc(OC)c2)n[nH]1	CYP2C19 inhib 70
Cc1cccc(NC(=S)NCc2cccs2)c1C	CYP2C19 inhib 52
CC(C)CNC(=O)c1cccc(NC(=O)C2CCCO2)c1 (stereo not given)	none
CC(=O)Nc1ccc2nc(C3CCCCC3)[nH]c2c1	none (no result: Mac1 fbg enh, Mac1 fbg inh)
COC(=O)C1C(c2ccccc2)C(C(=O)N2CCOCC2)C1c1ccccc1 (stereo not given)	CYP2C19 inhib 83.6
CCOC(=O)c1ccc(N2C(=O)C=CC2=O)cc1	none
O=C(Nc1cccc(F)c1)C1CC(=O)N(c2ccc(Cl)cc2)C1 (stereo not given)	CYP2C19 inhib 88, CYP2C9 inh 71
c1ccc(NCc2cccnc2)cc1	none
O=C(COc1ccc2ccccc2c1)NNC(=O)Cc1cccc2ccccc12	none (no result: CYP2C9 activ, CYP2C19 activ, CYP2C19 inhib, CYP2C9 inh)
O=C(OCc1ccccc1)C1CCCN1C(=O)c1ccccc1[N+](=O)[O-] (stereo not given)	none
COc1ccc2c(c1)c(C(O)CN1CCC(Cc3ccccc3)CC1)c(C)n2C (stereo not given)	none
CCOC(=O)c1ccc(CC2S/C(=C(\C#N)C(C)=O)NC2=O)cc1 (stereo not given)	CYP2C9 inh 62
CCc1nnc(NC(=O)C2Cc3ccccc3CN2S(=O)(=O)c2c(C)c(C)cc(C)c2C)s1 (stereo not given)	CYP2C9 inh 61.4
COC(=O)CCC(=O)c1oc2ccc(Cl)cc2c1NC(=O)CCCN1C(=O)c2ccccc2C1=O	CYP2C19 inhib 67.0, CYP2C9 inh 79.9 (no result: Mac1 fbg enh, Mac1 fbg inh)
S=C(NCc1ccc(Cl)cc1)Nc1ccc(Cl)cc1Cl	none (no result: CYP2C9 activ, CYP2C19 activ, CYP2C19 inhib, CYP2C9 inh)
COC(=O)c1cc(CSc2nnc(NC3CCCCC3)s2)oc1C	none
C=CCNC(=S)N1CCN(c2ccc([N+](=O)[O-])cc2)CC1	none (no result: CYP2C9 activ, CYP2C19 activ, CYP2C19 inhib, CYP2C9 inh)
O=C(CCn1c(=O)c2ccccc2n(Cc2cccnc2)c1=O)NCc1ccc2c(c1)OCO2	CYP2C19 inhib 77.0, CYP2C9 inh 69.4
COc1ccc(S(=O)(=O)NCc2ccc(C(=O)N3CCN(c4ccccn4)CC3)cc2)cc1	none (no result: Mac1 fbg enh, Mac1 fbg inh)
CN(C)S(=O)(=O)c1ccc(C(=O)Nc2ccc(CCC(=O)N3CCCC3)cc2)cc1	CYP2C9 inh 59
COc1cccc(C(=O)c2c[nH]c(C(=O)NCc3cccs3)c2)c1	none
Cc1ccc(C)c(N2CCN(C(=O)c3ccc(Cn4c(=O)[nH]c5ccccc5c4=O)cc3)CC2)c1	CYP2C19 inhib 70, CYP2C9 inh 75
CCN1C(=O)/C(=C\c2ccco2)C(C(=O)OC)=C1C	none
COc1ccc(-n2c(Cc3cccn3C)nnc2SCC(=O)NCCc2ccccc2)cc1	CYP2C9 inh 73
COc1cccc(N/C(N)=N/c2nc(C(F)(F)F)cc(=O)[nH]2)c1	none (no result: CYP2C9 activ, CYP2C19 activ, CYP2C19 inhib, CYP2C9 inh)
O=C(N/N=C/c1cc(Br)c(Br)o1)c1cccnc1	none (no result: CYP2C9 activ, CYP2C19 activ, CYP2C19 inhib, CYP2C9 inh)
CCCCCCNS(=O)(=O)c1ccc(OC)c(OC)c1	CYP2C9 activ 2.3, CYP2C19 inhib 85
Cc1ccc(N2C(=O)C3ON(c4ccccc4)C(c4ccncc4)C3C2=O)c(C)c1 (stereo not given)	CYP2C19 inhib 100, CYP2C9 inh 95
O=C(c1ccccc1)c1nn(-c2ccc(Cl)cc2)c(=O)cc1C(F)(F)F	CYP2C19 inhib 74.9, CYP2C9 inh 53.0 (no result: Mac1 fbg enh, Mac1 fbg inh)
O=C(COC(=O)CCCSc1nc2ccccc2[nH]1)NC(=O)NC1CCCC1	none
O=C(c1cn(-c2ccccc2)nc1-c1cccs1)N1CCN(c2ccc(F)cc2)CC1	CYP2C19 inhib 84, CYP2C9 inh 74
O=C1C2C3c4ccccc4C(c4ccccc43)C2C(=O)N1c1nc(-c2ccccc2)cs1 (stereo not given)	CYP2C9 inh 62 (no result: Mac1 fbg enh, Mac1 fbg inh)
O=C1Nc2ccc(S(=O)(=O)N3CCCCCC3)c3cccc1c23	CYP2C19 inhib 79
O=S(=O)(Nc1ncn[nH]1)c1ccc2ccccc2c1	none

Source: PubChem BioAssay
